Data on seven sequences can be found in PMC7862700, “An all-to-all approach to the identification of sequence-specific readers for epigenetic DNA modifications on cytosine”.

Common to all, as to experiment: DAPPL (digital affinity profiling via proximity ligation, sequencing); 10 mM Tris-HCl pH 7.5, 50 mM NaCl, 1 mM DTT, 4% glycerol, room temperature, 30 min; GST-TFs on glutathione beads, 16-mer random dsDNA library, 0.1% formaldehyde crosslink after washing; high values mean tight binding
The target in experiment [1] is T1, FEV (Homo sapiens, UniProt Q99581 1-238).
T1 sequence: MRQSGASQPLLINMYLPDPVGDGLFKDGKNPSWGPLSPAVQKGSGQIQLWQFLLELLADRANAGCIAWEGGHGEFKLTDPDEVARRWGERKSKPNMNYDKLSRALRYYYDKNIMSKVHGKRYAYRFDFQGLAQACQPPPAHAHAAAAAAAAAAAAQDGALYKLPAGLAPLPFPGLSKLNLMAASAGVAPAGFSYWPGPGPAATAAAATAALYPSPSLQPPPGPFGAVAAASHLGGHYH
The conditions noted are these: protein: recombinant; tags: N-terminal GST; dsDNA, one strand shown. An outline of the steps:
(§1)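 Pools were built from human transcription factors expressed in yeast as GST fusions, captured on glutathione beads and DNA-barcoded, along with a tag-only sample. Incubation with 200 nmole of a 16-mer random double-stranded DNA library lasted 30 min at room temperature in Tris/NaCl/DTT/glycerol buffer, and was followed by washing, 0.1% formaldehyde crosslinking, proximity ligation, PCR amplification and Illumina NextSeq500 sequencing. Binding signal is the quotient of each hexamer's read frequency for a factor and its frequency for the tag-only sample.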

Experiment [2] deals with ETV5 (Homo sapiens, UniProt P41161 1-510). The conditions noted are these: protein: recombinant; tags: N-terminal GST; dsDNA, one strand shown. The gist of the method:
as §1

Experiment [3] addresses HSF1 (Homo sapiens, UniProt Q00613 1-529). The conditions noted are these: protein: recombinant; tags: N-terminal GST; chain copies: 3; dsDNA, one strand shown. An outline of the steps:
as §1

Experiment [4] has as its target T2, SPIC (Homo sapiens, UniProt Q8N5J4 1-248).
T2 sequence: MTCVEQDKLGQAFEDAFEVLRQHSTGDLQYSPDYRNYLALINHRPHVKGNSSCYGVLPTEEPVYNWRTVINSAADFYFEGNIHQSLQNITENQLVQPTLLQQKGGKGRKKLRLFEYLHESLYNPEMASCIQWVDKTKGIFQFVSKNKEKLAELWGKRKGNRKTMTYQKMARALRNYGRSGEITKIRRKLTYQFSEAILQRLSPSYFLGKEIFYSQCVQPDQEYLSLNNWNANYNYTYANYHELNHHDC
Conditions: protein: recombinant; tags: N-terminal GST; dsDNA, one strand shown. An outline of the steps: as §1

Experiment [5] has as its target ELF4 (Homo sapiens, UniProt Q99607 1-663). The conditions noted are these: protein: recombinant; tags: N-terminal GST; dsDNA, one strand shown. An outline of the steps: as §1
For experiment [6], the target named is T3, ELK4 (Homo sapiens, UniProt P28324-2 1-405).
T3 sequence: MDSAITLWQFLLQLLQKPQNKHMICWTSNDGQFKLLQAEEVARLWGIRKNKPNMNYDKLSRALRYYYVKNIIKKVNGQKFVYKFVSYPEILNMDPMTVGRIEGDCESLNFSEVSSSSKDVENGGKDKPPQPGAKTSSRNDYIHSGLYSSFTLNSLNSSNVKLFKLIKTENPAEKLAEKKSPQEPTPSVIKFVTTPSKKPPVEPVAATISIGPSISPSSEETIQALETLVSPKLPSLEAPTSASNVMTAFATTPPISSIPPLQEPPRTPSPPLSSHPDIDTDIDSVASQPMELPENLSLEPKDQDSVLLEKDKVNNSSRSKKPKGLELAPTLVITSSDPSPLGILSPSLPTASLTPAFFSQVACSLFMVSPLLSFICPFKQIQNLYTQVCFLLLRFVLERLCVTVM
Conditions: protein: recombinant; tags: N-terminal GST; dsDNA, one strand shown. The gist of the method: as §1

Experiment [7] addresses T4, ETV2 (Homo sapiens, UniProt O00321 1-342).
T4 sequence: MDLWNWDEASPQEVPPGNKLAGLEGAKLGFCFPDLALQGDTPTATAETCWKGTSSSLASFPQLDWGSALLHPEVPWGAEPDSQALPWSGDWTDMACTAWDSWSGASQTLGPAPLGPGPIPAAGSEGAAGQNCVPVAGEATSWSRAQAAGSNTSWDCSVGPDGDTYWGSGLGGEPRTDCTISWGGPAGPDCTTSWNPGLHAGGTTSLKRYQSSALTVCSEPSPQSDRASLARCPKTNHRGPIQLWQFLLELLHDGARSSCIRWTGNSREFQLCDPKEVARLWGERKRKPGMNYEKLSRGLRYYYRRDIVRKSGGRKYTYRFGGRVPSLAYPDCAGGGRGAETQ
Conditions: protein: recombinant; tags: N-terminal GST; dsDNA, one strand shown. The gist of the method: as §1

In experiment [8] the target is T5, ELF3 (Homo sapiens, UniProt P78545 1-371).
T5 sequence: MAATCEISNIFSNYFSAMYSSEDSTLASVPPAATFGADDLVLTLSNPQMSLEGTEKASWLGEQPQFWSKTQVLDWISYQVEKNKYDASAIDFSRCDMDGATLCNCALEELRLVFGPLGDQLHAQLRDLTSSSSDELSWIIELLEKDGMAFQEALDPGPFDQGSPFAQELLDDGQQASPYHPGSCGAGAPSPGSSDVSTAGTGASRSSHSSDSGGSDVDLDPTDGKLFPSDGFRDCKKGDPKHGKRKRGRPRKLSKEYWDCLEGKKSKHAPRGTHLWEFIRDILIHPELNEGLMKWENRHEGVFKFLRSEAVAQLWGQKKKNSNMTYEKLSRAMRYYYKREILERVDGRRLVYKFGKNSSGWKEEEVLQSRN
Conditions: protein: recombinant; tags: N-terminal GST; dsDNA, one strand shown. The gist of the method: as §1

In experiment [9] the target is CRX (Homo sapiens, UniProt O43186 1-299). The conditions noted are these: protein: recombinant; tags: N-terminal GST; dsDNA, one strand shown. The gist of the method:
as §1

Experiment [10] deals with ETV1 (Homo sapiens, UniProt P50549 1-477). Conditions: protein: recombinant; tags: N-terminal GST; dsDNA, one strand shown. The gist of the method:
as §1

Chain of ELF4 (Q99607 whole entry): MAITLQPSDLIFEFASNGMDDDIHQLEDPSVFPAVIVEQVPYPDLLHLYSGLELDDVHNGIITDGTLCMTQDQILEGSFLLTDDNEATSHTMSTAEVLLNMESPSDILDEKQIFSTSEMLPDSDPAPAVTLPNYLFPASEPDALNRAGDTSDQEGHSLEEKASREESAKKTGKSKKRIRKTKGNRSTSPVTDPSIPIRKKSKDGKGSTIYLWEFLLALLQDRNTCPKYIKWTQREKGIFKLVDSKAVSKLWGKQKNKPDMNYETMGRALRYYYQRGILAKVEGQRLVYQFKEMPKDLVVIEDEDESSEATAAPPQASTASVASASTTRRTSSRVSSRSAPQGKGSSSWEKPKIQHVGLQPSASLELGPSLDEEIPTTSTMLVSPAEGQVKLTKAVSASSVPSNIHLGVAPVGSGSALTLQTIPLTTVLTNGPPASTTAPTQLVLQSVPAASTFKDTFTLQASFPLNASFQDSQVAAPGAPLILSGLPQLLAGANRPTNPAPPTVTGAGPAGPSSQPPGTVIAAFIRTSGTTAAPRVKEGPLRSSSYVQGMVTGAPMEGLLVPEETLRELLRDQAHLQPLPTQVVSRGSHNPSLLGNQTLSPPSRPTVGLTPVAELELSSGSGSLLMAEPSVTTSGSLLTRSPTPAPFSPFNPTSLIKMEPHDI
Chain of CRX (O43186 whole entry): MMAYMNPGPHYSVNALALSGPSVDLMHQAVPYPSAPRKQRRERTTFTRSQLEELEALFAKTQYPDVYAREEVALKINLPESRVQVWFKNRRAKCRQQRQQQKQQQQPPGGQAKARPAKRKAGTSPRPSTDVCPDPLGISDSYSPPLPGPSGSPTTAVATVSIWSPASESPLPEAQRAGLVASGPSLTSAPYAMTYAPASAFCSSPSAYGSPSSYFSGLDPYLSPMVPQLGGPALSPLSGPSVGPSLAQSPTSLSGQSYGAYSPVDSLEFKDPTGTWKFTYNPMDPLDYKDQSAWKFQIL
Chain of HSF1 (Q00613 whole entry): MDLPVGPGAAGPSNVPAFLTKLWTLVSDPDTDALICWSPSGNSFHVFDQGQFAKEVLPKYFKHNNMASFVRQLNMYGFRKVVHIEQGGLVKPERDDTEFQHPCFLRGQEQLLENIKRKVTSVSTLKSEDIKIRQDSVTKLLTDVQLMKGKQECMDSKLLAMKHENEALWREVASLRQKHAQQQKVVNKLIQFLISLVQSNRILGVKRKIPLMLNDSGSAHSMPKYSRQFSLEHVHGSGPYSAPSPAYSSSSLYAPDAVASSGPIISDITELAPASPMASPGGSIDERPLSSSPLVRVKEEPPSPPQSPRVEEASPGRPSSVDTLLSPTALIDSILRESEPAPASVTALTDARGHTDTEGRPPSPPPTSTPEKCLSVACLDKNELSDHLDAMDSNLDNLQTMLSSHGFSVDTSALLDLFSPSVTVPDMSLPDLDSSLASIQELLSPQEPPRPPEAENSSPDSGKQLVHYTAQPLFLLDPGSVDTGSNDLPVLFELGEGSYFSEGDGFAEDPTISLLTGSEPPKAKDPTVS
Chain of ETV5 (P41161 whole entry): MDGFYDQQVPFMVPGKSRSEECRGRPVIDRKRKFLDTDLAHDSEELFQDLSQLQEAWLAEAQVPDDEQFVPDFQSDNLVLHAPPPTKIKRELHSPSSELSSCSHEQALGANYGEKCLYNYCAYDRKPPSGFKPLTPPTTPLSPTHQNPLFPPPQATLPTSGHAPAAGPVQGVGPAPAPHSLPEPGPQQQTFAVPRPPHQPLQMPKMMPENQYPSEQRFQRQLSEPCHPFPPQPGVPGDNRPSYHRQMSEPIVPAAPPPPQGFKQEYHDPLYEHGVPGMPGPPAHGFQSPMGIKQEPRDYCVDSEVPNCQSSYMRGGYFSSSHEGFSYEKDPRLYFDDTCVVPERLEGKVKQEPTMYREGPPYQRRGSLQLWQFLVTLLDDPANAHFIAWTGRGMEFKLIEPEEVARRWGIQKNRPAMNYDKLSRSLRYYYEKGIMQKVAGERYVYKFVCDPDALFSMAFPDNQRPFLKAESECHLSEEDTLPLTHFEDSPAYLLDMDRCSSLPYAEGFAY
Chain of ETV1 (P50549 whole entry): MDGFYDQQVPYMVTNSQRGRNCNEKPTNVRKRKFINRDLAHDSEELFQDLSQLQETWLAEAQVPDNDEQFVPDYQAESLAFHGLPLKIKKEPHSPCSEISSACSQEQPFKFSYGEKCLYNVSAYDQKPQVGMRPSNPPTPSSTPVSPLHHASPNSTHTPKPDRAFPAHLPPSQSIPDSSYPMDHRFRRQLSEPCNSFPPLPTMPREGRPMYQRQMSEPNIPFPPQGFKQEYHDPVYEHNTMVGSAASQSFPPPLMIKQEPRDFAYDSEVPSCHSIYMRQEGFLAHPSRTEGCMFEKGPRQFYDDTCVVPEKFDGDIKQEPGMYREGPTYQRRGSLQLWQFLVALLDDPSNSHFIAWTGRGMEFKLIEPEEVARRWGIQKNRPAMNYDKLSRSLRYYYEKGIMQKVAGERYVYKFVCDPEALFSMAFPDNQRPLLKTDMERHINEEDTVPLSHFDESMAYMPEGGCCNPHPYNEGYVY

TTGTTT: the binding signal in experiment [1] was 1.45 fold enrichment (6-mer frequency, TF over GST control); in experiment [2], 1.53 fold enrichment (6-mer frequency, TF over GST control); in [3], 1.24 fold enrichment (6-mer frequency, TF over GST control); in experiment [4], 1.08 fold enrichment (6-mer frequency, TF over GST control); in [5] it was 1.44 fold enrichment (6-mer frequency, TF over GST control); in experiment [6] it was 1.61 fold enrichment (6-mer frequency, TF over GST control). For the same sequence, the binding signal is 1.32 fold enrichment (6-mer frequency, TF over GST control) in [7]; 1.61 fold enrichment (6-mer frequency, TF over GST control) in experiment [8]; 1.45 fold enrichment (6-mer frequency, TF over GST control) in experiment [9]; 1.38 fold enrichment (6-mer frequency, TF over GST control) in experiment [10].

For the sequence ATGTTA, the binding signal in experiment [1] is 1.13 fold enrichment (6-mer frequency, TF over GST control); in experiment [2], 1.25 fold enrichment (6-mer frequency, TF over GST control); in experiment [3] it was 1.12 fold enrichment (6-mer frequency, TF over GST control); in [4], 1.28 fold enrichment (6-mer frequency, TF over GST control); in [5], 1.33 fold enrichment (6-mer frequency, TF over GST control); in experiment [6], 1.23 fold enrichment (6-mer frequency, TF over GST control). Further, the binding signal in [7] was 1.24 fold enrichment (6-mer frequency, TF over GST control); in experiment [8] it was 1.17 fold enrichment (6-mer frequency, TF over GST control); in experiment [9], 1.31 fold enrichment (6-mer frequency, TF over GST control); in experiment [10] it was 1.3 fold enrichment (6-mer frequency, TF over GST control).

AACCCT: the binding signal in [1] was 1.29 fold enrichment (6-mer frequency, TF over GST control); in experiment [2] it was 1.31 fold enrichment (6-mer frequency, TF over GST control); in experiment [3], 1.24 fold enrichment (6-mer frequency, TF over GST control); in experiment [4] it was 1.18 fold enrichment (6-mer frequency, TF over GST control); in experiment [5] it was 1.34 fold enrichment (6-mer frequency, TF over GST control); in [6], 1.24 fold enrichment (6-mer frequency, TF over GST control). The binding signal in experiment [7] is 1.2 fold enrichment (6-mer frequency, TF over GST control); in [8], 1.33 fold enrichment (6-mer frequency, TF over GST control); in experiment [9] it was 1.39 fold enrichment (6-mer frequency, TF over GST control); in [10] it was 1.38 fold enrichment (6-mer frequency, TF over GST control).

Take ATTTAC: the binding signal was 1.3 fold enrichment (6-mer frequency, TF over GST control) in [1]; 1.33 fold enrichment (6-mer frequency, TF over GST control) in [2]; 1.38 fold enrichment (6-mer frequency, TF over GST control) in experiment [3]; 1.2 fold enrichment (6-mer frequency, TF over GST control) in experiment [4]; 1.33 fold enrichment (6-mer frequency, TF over GST control) in experiment [5]; 1.23 fold enrichment (6-mer frequency, TF over GST control) in [6]. The binding signal in experiment [7] is 1.16 fold enrichment (6-mer frequency, TF over GST control); in experiment [8], 1.27 fold enrichment (6-mer frequency, TF over GST control); in experiment [9], 1.75 fold enrichment (6-mer frequency, TF over GST control); in [10], 1.22 fold enrichment (6-mer frequency, TF over GST control).

Regarding CTCCTC, the binding signal in [1] was 1.37 fold enrichment (6-mer frequency, TF over GST control); in experiment [2] it was 1.23 fold enrichment (6-mer frequency, TF over GST control); in experiment [3], 1.16 fold enrichment (6-mer frequency, TF over GST control); in experiment [4] it was 1.3 fold enrichment (6-mer frequency, TF over GST control); in experiment [5], 1.47 fold enrichment (6-mer frequency, TF over GST control); in experiment [6], 1.41 fold enrichment (6-mer frequency, TF over GST control). The binding signal in experiment [7] was 1.39 fold enrichment (6-mer frequency, TF over GST control); in experiment [8], 1.3 fold enrichment (6-mer frequency, TF over GST control); in experiment [9], 1.08 fold enrichment (6-mer frequency, TF over GST control); in experiment [10], 1.39 fold enrichment (6-mer frequency, TF over GST control).

Regarding TTATCG, the binding signal in [1] was 1.21 fold enrichment (6-mer frequency, TF over GST control); in experiment [2], 1.25 fold enrichment (6-mer frequency, TF over GST control); in experiment [3] it was 1.99 fold enrichment (6-mer frequency, TF over GST control); in experiment [4] it was 1.33 fold enrichment (6-mer frequency, TF over GST control); in experiment [5], 1.27 fold enrichment (6-mer frequency, TF over GST control); in experiment [6], 1.37 fold enrichment (6-mer frequency, TF over GST control). For the same sequence, the binding signal in experiment [7] was 1.18 fold enrichment (6-mer frequency, TF over GST control); in experiment [8] it was 1.22 fold enrichment (6-mer frequency, TF over GST control); in experiment [9] it was 2.79 fold enrichment (6-mer frequency, TF over GST control); in experiment [10], 1.2 fold enrichment (6-mer frequency, TF over GST control).

On to ATCTAT, for which the binding signal in [1] is 1.08 fold enrichment (6-mer frequency, TF over GST control); in experiment [2], 1.15 fold enrichment (6-mer frequency, TF over GST control); in [3] it was 1.32 fold enrichment (6-mer frequency, TF over GST control); in experiment [4], 1.27 fold enrichment (6-mer frequency, TF over GST control); in experiment [5], 1.21 fold enrichment (6-mer frequency, TF over GST control); in experiment [6], 1.18 fold enrichment (6-mer frequency, TF over GST control). The binding signal is 1.13 fold enrichment (6-mer frequency, TF over GST control) in experiment [7]; 1.23 fold enrichment (6-mer frequency, TF over GST control) in experiment [8]; 1.42 fold enrichment (6-mer frequency, TF over GST control) in [9]; 1.16 fold enrichment (6-mer frequency, TF over GST control) in [10].
